GRK2 inh: compounds blocking aptamer binding on GRK2 – biochemical, human GRK2, bead flow cytometry, HTS, primary screen; FAM-aptamer displacement from GRK2; inhibition of aptamer binding, % at 10 µM; actives 0.59% (n = 330,000);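 active = inhibition of aptamer binding above 40%, roughly 3 SD of noise, on plates passing a quality check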;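 also: median bead fluorescence of bound FAM aptamer so fluorescent compounds give negative values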
ATG4B inh: ATG4B protease inhibitors, primary screen, biochemical, fluorescence, uHTS; ATG4B cleavage of LC3-PLA2, NBD-HPC fluorescence, 1 h; inhibition, % at 8.33 µM; actives 0.51% (n = 340,000); AID 504462, 2011; in the data active = inhibition above about 40%
Target sequence (Q9Y4P1 whole entry, looked up): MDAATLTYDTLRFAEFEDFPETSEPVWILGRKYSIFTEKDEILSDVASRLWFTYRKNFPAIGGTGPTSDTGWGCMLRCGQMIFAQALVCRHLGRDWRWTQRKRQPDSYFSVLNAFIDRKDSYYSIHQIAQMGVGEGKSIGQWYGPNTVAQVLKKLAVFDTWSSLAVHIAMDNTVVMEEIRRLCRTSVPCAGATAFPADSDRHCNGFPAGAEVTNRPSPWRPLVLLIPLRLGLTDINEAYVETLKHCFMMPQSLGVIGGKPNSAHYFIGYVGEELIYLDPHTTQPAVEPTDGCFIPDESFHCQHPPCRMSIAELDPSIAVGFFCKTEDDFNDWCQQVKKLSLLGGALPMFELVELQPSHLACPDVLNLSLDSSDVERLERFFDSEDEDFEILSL
Yeast superoxide: reduction of superoxide in aged yeast, primary screen, HTS; S. cerevisiae aged cells, superoxide DHE fluorescence; stronger effect = lower value; superoxide response (% of plate mean), % at 10 µM; actives 0.18% (n = 330,000);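 active = superoxide response under a set limit, about three screen SD below normal, cut at about 65% in these data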;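 also: yeast aged for seven days with compound at 30 °C before DHE staining; 100% = average MFI of all compound-treated wells on the plate with controls excluded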
Efflux pump inh: inhibitors of Candida efflux pumps in yeast, primary screen, S. cerevisiae, Nile Red, multiplex; actives 0.44% (n = 330,000); S. cerevisiae Candida pump triplex; inhibition, % at 10 µM;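 active = plate passing quality check with inhibition over a set limit, or well fluorescence over plate mean plus 4 SD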;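 also: Nile Red retained in pooled yeast measured as flow cytometry median fluorescence; 0% = buffer negative control and 100% = Enniatin B positive control; higher means more Nile Red kept so more efflux inhibition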
Yeast cmpd fluor: flagged as fluorescent in efflux inhibitor counter-screen; shares compounds with Efflux pump inh; S. cerevisiae AD/pABC3, compound fluorescence, flow cytometry; fluorescence ratio to DMSO, % at 10 µM; actives 4% (n = 1,700); AID 588517;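 active = fluorescence ratio to DMSO above its plate's cutoff, the plate mean ratio plus 5 SD, cut at about 210% in these data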;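 also: unstained yeast with no Nile Red so the signal is compound autofluorescence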
Mdr1 pump inh: inhibitors of Candida albicans Mdr1 efflux, confirmation, flow cytometry, singleplex, Cherry Pick1 set; shares compounds with Efflux pump inh; S. cerevisiae AD/CaMDR1, Nile Red efflux; inhibition, % at 10 µM; actives 1% (n = 1,700); in the data active = inhibition above about 26%;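 also: 0% = DMSO vehicle and 100% = reference inhibitor; higher means more Nile Red retained so more efflux inhibition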
Cdr2 pump inh: inhibitors of Candida albicans Cdr2 efflux pump, confirmation, S. cerevisiae AD/CaCDR2, flow cytometry, cherry pick 1, singleplex; shares compounds with Efflux pump inh; Nile Red retention; Nile Red retention ratio vs DMSO, % at 10 µM; actives 4% (n = 1,700); AID 588520, 2011; in the data active = Nile Red retention ratio vs DMSO above about 190%;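 also: higher ratio means more blocking of Cdr2 efflux of the dye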
Cdr1 pump inh: inhibitors of Candida albicans Cdr1 efflux pump, confirmation, S. cerevisiae AD/CaCDR1, flow cytometry, cherry pick 1, singleplex. actives 1% (n = 1,700). Nile Red efflux. AID 588522, 2011. inhibition, % at 10 µM. shares compounds with Efflux pump inh;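 active = inhibition above the screen-wide mean plus twice its standard deviation, cut at about 32% in these data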
* = called active by the depositor; x = no result given; + = active, no number. An excerpt weighted towards active compounds, which were near 1.6% of everything screened.

SMILES	GRK2 inh	ATG4B inh	Yeast superoxide	Efflux pump inh	Yeast cmpd fluor	Mdr1 pump inh	Cdr2 pump inh	Cdr1 pump inh
COc1cc2c(cc1OC)CN(C(=S)Nc1ccc(C)cc1C)CC2	2.0	-6.1	104.7	1.1*	103.0	-0.1	101.8	-0.1
Cc1nnc(NC(=O)CSc2cn(CCNC(=O)c3ccccc3)c3ccccc23)s1	1.0	-6.0	99.1	0.1	x	x	x	x
CCOC(=O)N1CCC2(CC1)NCCc1c2[nH]c2ccccc12	0.0	-2.4	96.5	0.9*	97.2	-0.1	97.5	-0.1
COc1ccc(-n2c(Cc3cccn3C)nnc2SCC(=O)NCCc2ccccc2)cc1	0.0	11.3	118.7	6.7*	103.0	0.0	97.7	-0.1
Cc1ccc(NC(=O)C2CCN(S(=O)(=O)c3cnc[nH]3)CC2)cc1C	0.0	-6.1	98.3	0.3	x	x	x	x
CCOc1ccc(NC(=O)CSc2nnc(Cc3cccn3C)n2-c2ccc(F)cc2)cc1	2.0	-2.2	96.0	0.1	95.3	0.1	109.9	0.0
Cc1cc(F)ccc1S(=O)(=O)Nc1ccc(O)c(Sc2ncn[nH]2)c1	0.0	-16.5	97.5	0.0	104.5	-0.1	100.1	0.1
Cc1ccc(-n2c(SCC(=O)Nc3ccc(N4CCOCC4)cc3)nc3ccccc3c2=O)cc1	0.0	6.6	98.5	9.6*	104.5	0.0	122.6	0.0
COc1ccc(C(=O)CSc2nnc(CNc3ccc(C)cc3C)n2Cc2ccco2)cc1	0.0	-14.7	88.4	1.1*	105.8	-0.2	102.9	0.2
Cc1ccc2nc(C(Cl)(Cl)Cl)nc(N/N=C/c3ccncc3)c2c1	0.0	-6.6	100.8	0.4*	104.6	0.2	101.8	0.0
COc1ccccc1Cn1c(=O)c2ccccc2n2c(SCC(=O)N3CCCCC3)nnc12	0.0	-5.1	103.0	1.6*	111.1	-0.1	110.2	0.1
COc1ccc(CNC(=O)C2COc3ccccc3O2)cc1 (configuration not stated)	0.0	-0.6	112.3	0.0	x	x	x	x
COc1cccc2c1nc(C)c1cc(C)oc12	0.0	-10.5	118.9	0.4	x	x	x	x
COC(=O)c1c(NC(=O)COc2ccc(Cl)cc2)sc2c1CC(C)(C)NC2(C)C	0.0	-4.4	100.8	0.5	x	x	x	x
COC(=O)C1=CO[C@@H](O[C@@H]2O[C@H](CO)[C@@H](O)[C@H](O)[C@H]2O)C2C1C=C[C@@]2(O)CO (some centres not stated)	0.0	-3.4	107.1	-0.3	x	x	x	x
COC(=O)c1ccccc1NC1OC(=O)c2ccccc21 (configuration not stated)	0.0	-6.7	105.4	90.9*	101.4	-0.2	93.5	-0.1
CC(C)NC(=O)Nc1cccc2c1O[C@H](CN(C)S(=O)(=O)c1ccc(F)cc1)[C@@H](C)CN([C@H](C)CO)C2=O	4.0	x	126.2	0.2	111.5	0.1	105.7	0.2
CCOc1ccc(S(=O)(=O)Nc2ccc(O)c(Sc3ncn[nH]3)c2)cc1	2.0	-1.8	83.7	-0.1	x	x	x	x
NC(=O)c1cc(-c2ccccc2)nc2ccc(Br)cc12	0.0	-11.9	74.4	0.5	90.8	-0.1	97.5	-0.2
COc1ccc(CNC(=O)/C=C/C(=O)O)cc1OC	2.0	-1.4	89.0	5.5*	101.4	-0.1	95.6	-0.1
COc1ccccc1Oc1nnnn1-c1ccc(C(N)=O)cc1	0.0	10.1	104.6	0.1	x	x	x	x
CC(=O)c1ccc(NS(=O)(=O)Cc2ccc(Cl)cc2)cc1	2.0	2.5	112.8	0.8*	103.1	-0.1	100.7	0.0
CC/C(O)=C(\C#N)c1nnc2n1CCCCC2	2.0	5.1	111.3	6.7*	105.7	-0.2	95.4	-0.2
O=C(c1sc2ccccc2c1Cl)N1CCN(c2ccccc2F)CC1	x	13.9	81.0	20.8*	98.6	-0.1	112.0	0.1
CC[n+]1c(/C=C/c2ccc(N(C)C)cc2)ccc2ccccc21	0.0	10.6	89.7	10.9*	+	15.9	120.6	9.4
SMILES	GRK2 inh	ATG4B inh	Yeast superoxide	Efflux pump inh	Yeast cmpd fluor	Mdr1 pump inh	Cdr2 pump inh	Cdr1 pump inh
O=C(NCC1CCCO1)c1ccc2c(c1)N(Cc1ccccc1)CCS2 (configuration not stated)	4.0	4.2	91.0	0.0	x	x	x	x
CC(=O)Oc1ccc(C(=O)Nc2cccc3c2CCCC3)cc1	1.0	-0.5	98.0	0.0	x	x	x	x
COc1cccc(-c2csc(NC3OC(=O)c4c3ccc(OC)c4OC)n2)c1 (configuration not stated)	0.0	4.6	98.9	0.0	x	x	x	x
Cc1cccc(NC(=O)/C(C#N)=C/c2cn(CC(=O)NCc3ccco3)c3ccccc23)c1C	x	1.8	101.2	11.1*	105.8	0.1	116.0	0.1
O=C(CSc1nc2ccccc2c(=O)n1-c1ccc(F)cc1F)Nc1ccc(N2CCOCC2)cc1	1.0	-0.1	99.6	18.9*	104.5	-0.2	122.6	0.1
Cc1cc(C2CC(=O)Nc3ccccc3S2)c(C)s1 (configuration not stated)	0.0	-1.8	105.9	0.0	97.0	-0.3	105.7	0.1
COc1ccccc1CC(=O)O/N=C(\N)c1ccccn1	3.0	-2.7	91.3	-0.1	x	x	x	x
CCc1cc2ccc(C)cc2nc1SCC(=O)NC1CCCC1	0.0	-10.0	109.0	0.0	x	x	x	x
COc1ccc(-n2c(Cc3cccn3C)nnc2SCC(=O)Nc2ccccc2F)cc1	2.0	3.5	102.8	0.0	85.5	-0.1	91.1	0.0
O=C(COc1ccc(Cl)cc1Cl)NC1CCSC1=O (configuration not stated)	2.0	-11.1	101.0	1.7*	98.3	0.2	106.0	0.1
CC(=O)c1cccc(Nc2cc(C)nc3ccccc23)c1	0.0	-0.1	101.7	0.0	x	x	x	x
Cc1ccc(-c2cc(C(=O)Nc3ccc(S(=O)(=O)Nc4ncccn4)cc3)c3ccccc3n2)cc1	0.0	14.6	86.3	8.2*	101.4	-0.3	83.1	0.0
O=C(CS(=O)(=O)c1cn(CC(=O)N2CCCC2)c2ccccc12)Nc1ccccc1F	0.0	-2.9	94.4	0.2	x	x	x	x
CC(C)c1nc(CN(C)C(=O)N[C@H](C(=O)N[C@@H](Cc2ccccc2)C[C@H](O)[C@H](Cc2ccccc2)NC(=O)OCc2cncs2)C(C)C)cs1	5.0	x	89.2	-0.3	x	x	x	x
